Results reported in PubChem BioAssay AID652071 (NMMLSC, 2013).
The source made the active and inactive calls. No rule for the calls is given here.

assay: yeast cytosolic pH changes via V-ATPase – S. cerevisiae, pHLuorin, powder set 4, dose response (AID 652071); conditions: S. cerevisiae pHLuorin cytosolic pH fluorescence; series mostly up to 100 µM

outcome, inactive:
CC(=O)N1CCN(c2ccccc2NC(=O)c2cccc(C(=O)N(C)C)c2)CC1, O=C(Nc1ccccc1N1CCCCC1)c1ccc(Cl)o1, CS(=O)(=O)c1cccc(C(=O)N2CCN(c3nc4ccc(F)cc4s3)CC2)c1, Cc1ccc(C(=O)Nc2ccccc2N2CCCCC2)o1, N#Cc1cccc(C(=O)Nc2ccccc2N2CCCCC2)c1, Cc1ccnc(C(=O)Nc2ccccc2N2CCCCC2)c1, NC(=O)c1ccc(C(=O)Nc2ccccc2N2CCCCC2)o1, CN1CCN(c2ccccc2NC(=O)c2cccc(C(F)(F)F)c2)CC1, N#CCc1cccc(C(=O)Nc2ccccc2N2CCCCC2)c1, CN1CCN(c2ccccc2NC(=O)c2ccc(-c3ccccc3)o2)CC1, CN1CCN(c2ccccc2NC(=O)c2ccc(Cl)o2)CC1, CN1CCN(c2ccccc2NC(=O)c2cc(Cl)ccn2)CC1, COCc1ccc(C(=O)Nc2ccccc2N2CCN(C(C)=O)CC2)o1, CS(=O)(=O)Cc1cccc(C(=O)Nc2ccccc2N2CCCCC2)c1, CC(=O)N1CCN(c2ccccc2NC(=O)c2cccc(Br)n2)CC1, CS(=O)(=O)c1ccc(C(=O)Nc2ccccc2N2CCCCC2)o1, CC(=O)N1CCN(c2ccccc2NC(=O)c2occc2-c2ccccc2)CC1, CN1CCN(c2ccccc2NC(=O)c2occc2-c2ccccc2)CC1, CC(=O)N1CCN(c2ccccc2NC(=O)c2ccc(C(F)(F)F)o2)CC1, N#CCc1cccc(C(=O)N2CCN(c3nc4ccc(F)cc4s3)CC2)c1, O=C(Nc1ccccc1N1CCCCC1)c1cccc(Br)n1, O=C(Nc1ccccc1N1CCCCC1)c1occc1-c1ccccc1, CN1CCN(c2ccccc2NC(=O)c2ccc(C(N)=O)o2)CC1, CN1CCN(c2ccccc2NC(=O)c2cccc(CC#N)c2)CC1, CN1CCN(c2ccccc2NC(=O)c2cncc(Cl)n2)CC1, N#CCc1cccc(C(=O)Nc2ccccc2N2CCOCC2)c1, CC(=O)N1CCN(c2ccccc2NC(=O)c2cccc(CN(C)C)c2)CC1, CC(=O)N1CCN(c2ccccc2NC(=O)c2cc(C(F)(F)F)ccn2)CC1, CC(=O)N1CCN(c2ccccc2NC(=O)c2ccc(-c3ccccc3)o2)CC1, O=C(Nc1ccccc1N1CCCCC1)c1cc(C(F)(F)F)ccn1, COCc1cccc(C(=O)Nc2ccccc2N2CCCCC2)c1, O=C(Nc1ccccc1N1CCCCC1)c1ccc(Br)o1, CC(=O)N1CCN(c2ccccc2NC(=O)c2ccc(C)o2)CC1, O=C(c1ccc(Cl)o1)N1CCN(c2nc3ccc(F)cc3s2)CC1
